Screening results: PubChem BioAssay, National Center for Advancing Translational Sciences (NCATS)
JMJD2E inh: blocks human JMJD2E demethylase activity. B2RXH2. JMJD2E catalytic domain, FDH-coupled NADH fluorescence (FDH is formaldehyde dehydrogenase). Potency, µM (series often up to 57.1 µM), most hits filed as inhibitors. 230,000 tested, 1.6% active. AID 2147; note: nearly all actives have a fitted effect of over 50% in size
Target sequence (B2RXH2 1-337 limits assumed): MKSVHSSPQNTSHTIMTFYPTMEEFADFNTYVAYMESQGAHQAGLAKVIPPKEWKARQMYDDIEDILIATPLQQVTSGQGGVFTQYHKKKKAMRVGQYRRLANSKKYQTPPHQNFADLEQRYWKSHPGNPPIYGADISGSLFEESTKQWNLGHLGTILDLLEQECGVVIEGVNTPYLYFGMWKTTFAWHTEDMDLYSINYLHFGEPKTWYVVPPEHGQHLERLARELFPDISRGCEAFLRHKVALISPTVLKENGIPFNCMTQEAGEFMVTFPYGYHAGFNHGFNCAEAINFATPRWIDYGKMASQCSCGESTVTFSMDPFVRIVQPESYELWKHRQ
ALDH1A1 block: blocks purified human ALDH1A1 activity. P00352. Purified ALDH1A1, NADH fluorescence, propionaldehyde substrate. Potency, µM (highest dose often 75.3 µM), usual class: inhibitors. 220,000 tested, 7.3% active. AID 1030
HTT aggregate: inhibitors of mutant huntingtin aggregate formation in PC12 cells; PC12 HttQ103-GFP aggregates, Acumen cytometry, 40 h; Potency, µM (series often up to 46.1 µM), usual class: inhibitors; 220,000 tested, 1.1% active; AID 1688; active = well fitted curve in the direction sought with a large enough effect; inconclusive = small, poorly fitted or top-dose-only effect, or another doubt; inactive = no such curve, though single readings can be large; an effect the other way counts as inactive or inconclusive; note: nearly all actives have a fitted effect of over 60% in size
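Huntingtin Q103 exon 1–GFP aggregates in induced PC12 cells (100 nM tebufenozide) were quantified by cytometry from lysates, with compounds dosed in titration.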
LMNA splice mod: changes lamin A minigene splicing in HeLa cells; HeLa LMNA splicing GFP/RFP minigene ratio, 48 h; AID 1487; Potency, µM (top dose mostly 46.1 µM), usual class: inhibitors; 200,000 tested, 0.01% active; active = well fitted inhibition curve with a large enough effect in the signal ratio, with a control signal flat, not every such curve was filed as active; inconclusive = small, poorly fitted or top-dose-only effect, or effect the other way, or a change in a side signal; the % refers to the signal ratio
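S3 HeLa stable clones carrying a lamin A-EGFP splicing minigene plus DsRed2 were seeded at 600 cells/well in Opti-MEM with 2% FBS, pin-dosed and incubated 48 h at 37°C. Acumen cytometry (488 nm) gave the GFP/RFP total-intensity ratio.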
HPGD inh: inhibitors of human 15-hydroxyprostaglandin dehydrogenase (HPGD) | P15428 | purified HPGD, NADH fluorescence kinetic, PGE2 substrate | Potency, µM, actives largely listed as inhibitors | 150,000 tested, 4.3% active
Target sequence (P15428 whole entry, looked up): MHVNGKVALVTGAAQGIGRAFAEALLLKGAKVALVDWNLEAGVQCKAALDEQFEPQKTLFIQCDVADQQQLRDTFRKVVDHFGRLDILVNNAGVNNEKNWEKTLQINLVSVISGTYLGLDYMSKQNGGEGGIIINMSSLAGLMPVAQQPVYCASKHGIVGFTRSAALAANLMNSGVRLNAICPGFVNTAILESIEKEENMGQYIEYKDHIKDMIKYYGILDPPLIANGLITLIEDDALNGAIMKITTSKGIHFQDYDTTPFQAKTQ
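20 nM HPGD preincubated 15 min at room temperature with compound in 50 mM Tris-HCl pH 8, 0.01% Tween 20. Started with 1 mM NAD+ and 30 uM prostaglandin E2; NADH fluorescence (360/450 nm) read 5 times over 30-s intervals, last minus first.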
HTT ATP protect: Huntington cell model cytoprotection by ATP luminescence; Potency, µM (highest dose often 56.4 µM), actives largely listed as activators; 230,000 tested, 0.14% active; PC12 HTT-Q103 induced, cytoprotection, ATP luminescence, 40 h; AID 1471; active = well fitted curve in the direction sought with a large enough effect; inconclusive = small, poorly fitted or top-dose-only effect, or another doubt; inactive = no such curve, though single readings can be large; an effect the other way counts as inactive or inconclusive; note: nearly all actives have a fitted effect of over 45% in size
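Stable PC12 Q103-GFP cells in serum-supplemented, phenol red-free DMEM; induction by tebufenozide at 100 nM final; compound dose series; cell viability quantified luminescently from ATP.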
Each line names hits and unclear results; the compound was inactive in the other large screens. Rows were chosen to be rich in hits. Some 9.2% of all compounds tested hit in one or more screens of this group. Unless noted, calls come from the whole dose curve; as a rule, active = well fitted inhibition curve with a large enough effect (not every such curve was filed as active); inconclusive = small, poorly fitted or top-dose-only effect, or another doubt; inactive = no such curve, though single readings can be large or run the other way.

COc1ccc(Br)cc1CN(C)CC(=O)Nc1c(Cl)cccc1Cl	LMNA splice mod inconclusive, HPGD inh 15.8µM
COC(=O)CN(c1ccc(OC)cc1OC)S(=O)(=O)c1ccccc1[N+](=O)[O-]	ALDH1A1 block 19µM, HTT ATP protect inconclusive (no result: HPGD inh)
COc1cc(SC)ccc1C(=O)NCCCOC(C)C	none
O=C(Nc1ccc2c(c1)CCC2)C1CCCO1 (stereo not given)	HPGD inh 18µM
CC[C@H](C)[C@H](N)C1=N[C@H](C(=O)N[C@@H](CC(C)C)C(=O)N[C@@H](CCC(=O)O)C(=O)N[C@@H](C(=O)N[C@H]2CCCCNC(=O)[C@@H](CC(N)=O)NC(=O)[C@@H](CC(=O)O)NC(=O)[C@@H](Cc3cnc[nH]3)NC(=O)[C@@H](Cc3ccccc3)NC(=O)[C@@H]([C@@H](C)CC)NC(=O)[C@@H](CCCN)NC2=O)[C@@H](C)CC)CS1	LMNA splice mod inconclusive
COc1cc(C(=S)N2CCC(C)CC2)ccc1O	ALDH1A1 block 10µM, HPGD inh 14µM
CO/N=C(/C(=O)N[C@@H]1C(=O)N2C(C(=O)O)=C(CSc3cnns3)CS[C@H]12)c1csc(N)n1	none (no result: JMJD2E inh, ALDH1A1 block, LMNA splice mod, HPGD inh)
COCCCN=C1NN=C(c2cc(C)n(-c3ccccc3F)c2C)CS1	JMJD2E inh 31.6µM, ALDH1A1 block 25.1µM, HTT aggregate inconclusive (no result: LMNA splice mod, HPGD inh)
COC(=O)C/C=C\[C@H](C)[C@@H](OCc1ccccc1Br)C(C)C	none (no result: JMJD2E inh, HTT aggregate, LMNA splice mod, HPGD inh)
COc1ccc(C(=O)Oc2ccc(C(=S)N3CCOCC3)cc2)cc1	JMJD2E inh inconclusive, ALDH1A1 block 7.1µM, LMNA splice mod inconclusive (no result: HPGD inh)
O=C(CSc1nnc(-c2ccc(O)cc2)n1Cc1ccco1)c1cccs1	ALDH1A1 block 14.1µM, HPGD inh inconclusive
O=C(CCCCCn1c(=S)[nH]c2ccc(Br)cc2c1=O)NCC1CCCO1 (stereo not given)	HPGD inh 2.82µM
COC(=O)c1cnc(N2CCCN(S(=O)(=O)c3ccc(C(F)(F)F)cc3)CC2)nc1C(F)(F)F	LMNA splice mod inconclusive (no result: HPGD inh)
Cc1ccc(-n2nnnc2SCC(=O)Nc2cccc(NC(=O)c3ccco3)c2)cc1C	JMJD2E inh inconclusive, ALDH1A1 block inconclusive, HTT aggregate 10µM, LMNA splice mod inconclusive (no result: HPGD inh)
CC(=O)C1C(=O)C=C(c2cccs2)CC1c1ccccc1 (stereo not given)	ALDH1A1 block inconclusive (no result: HPGD inh)
NNC(=O)CN1CCCc2ccccc21	ALDH1A1 block 6.3µM (no result: HPGD inh)
CC(C)(C)c1ccc(Oc2ccc(NC(=O)C3CC=CCC3C(=O)O)cc2)cc1 (stereo not given)	ALDH1A1 block inconclusive, HTT aggregate inconclusive (no result: LMNA splice mod, HPGD inh)
Cn1c(C(=O)N2CCCC(C(=O)NCCCc3ccccc3)C2)cc2sccc21 (stereo not given)	ALDH1A1 block 14µM, LMNA splice mod inconclusive
C=CCn1c(SCC(=O)NCCOC)nnc1-c1cc2c(s1)CCC(CC)C2 (stereo not given)	ALDH1A1 block inconclusive, LMNA splice mod inconclusive, HPGD inh 18µM
O[C@@H](c1cc(C(F)(F)F)nc2c(Cl)cc(Cl)cc12)[C@@H]1CCCCN1	none (no result: JMJD2E inh, ALDH1A1 block, HTT aggregate, LMNA splice mod, HPGD inh)
O=C(NC(=S)Nc1ccc(CN2CCOCC2)cc1)c1ccc([N+](=O)[O-])cc1	ALDH1A1 block inconclusive
COc1ccc([C@@H]2CC(=O)c3c(O)cc(O[C@H]4O[C@@H](CO[C@H]5O[C@@H](C)[C@@H](O)[C@@H](O)[C@@H]5O)[C@@H](O)[C@@H](O)[C@@H]4O)cc3O2)cc1O	none
Cc1cccc(N2C(=O)CCSC23C(=O)N(Cc2ccc(F)cc2)c2ccccc23)c1 (stereo not given)	none (no result: JMJD2E inh, ALDH1A1 block, HTT aggregate, HPGD inh, HTT ATP protect)
CCC1=C(OC(=O)N(CC)CC)N2C(=O)OC(=NCCc3c[nH]c4ccccc34)[C@]2(Cc2ccccc2)[C@H]2C1=CC[C@H]1C(=O)N(C)C(=O)[C@H]12	none (no result: LMNA splice mod)
COc1cccc(NC(=O)COC(=O)CC(NC(N)=O)c2ccc(Cl)cc2)c1 (stereo not given)	none (no result: ALDH1A1 block, LMNA splice mod, HPGD inh)
Cc1cc(/C=C\c2ccc3cc(N(C)C)ccc3[n+]2C)c(C)n1-c1ccccc1	JMJD2E inh inconclusive, HTT aggregate 3.16µM, LMNA splice mod inconclusive
CC(C)(C)c1ccc(Cn2nnc3c(=O)[nH]c(C4CCCN(C(=O)Cc5cccs5)C4)nc32)cc1 (stereo not given)	ALDH1A1 block inconclusive, LMNA splice mod inconclusive
CCOC(=O)c1c(-c2cccc([N+](=O)[O-])c2)csc1NC(=O)CCCOc1ccccc1	ALDH1A1 block inconclusive (no result: HPGD inh)
O=C(NCC1CCCO1)c1ccc2c(=O)n(Cc3ccc(Cl)cc3)c(=S)[nH]c2c1 (stereo not given)	LMNA splice mod inconclusive (no result: HPGD inh)
C[C@H]1Cc2c(COc3ccccc3)nc3c(c2CO1)CN(C(=O)c1cc(I)ccc1F)CC3	none (no result: HTT aggregate)
CC1CC2=C(NC(=S)NC2c2ccc(F)cc2)/C(=C/c2ccc(F)cc2)C1 (stereo not given)	ALDH1A1 block 3.5µM
O=C(NN=C1CCCCC1)c1ccccc1OCc1ccc(F)cc1	ALDH1A1 block inconclusive, LMNA splice mod inconclusive
S=c1[nH]nc(-c2ccccc2)n1Cc1ccccc1	JMJD2E inh inconclusive, ALDH1A1 block 18µM, HPGD inh inconclusive
Cc1n[nH]c(=S)n1Cc1ccccc1	JMJD2E inh inconclusive (no result: ALDH1A1 block, LMNA splice mod, HPGD inh)
